According to PubChem BioAssay AID1159580 (chemical genetic matrix, 2015):
Among all 5,500 compounds or so, about 2,000 (36%) were called active. Roughly 18% stayed inconclusive and do not appear here. No stated cut-off is given here; in the data, active means normalized growth mostly below about 0.91 (no sharp cut-off); inconclusive means no clear call, values can overlap the other calls; inactive means mostly above about 0.92. Some of the results follow.

Assay: chemical genetic growth profiling, strain panel (AID 1159580);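 further: tested at 20 µM; growth read once vehicle control cultures reached saturation at 30 °C; 1 = growth at the plate median or of vehicle wells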
Details: growth OD

Measured: normalized growth

OCC(O)Cc1ccc2c(c1)OCO2 (centres undefined)
inactive: S. cerevisiae deletion strains, locus YJR043C, strain POL32, stronger effect = lower value 0.995 | S. cerevisiae deletion strains, locus YJR075W, strain HOC1, stronger effect = lower value 0.984 | S. cerevisiae deletion strains, locus YKL009W, strain mrt4, stronger effect = lower value 1 | S. cerevisiae deletion strains, locus YKL068W, stronger effect = lower value 1 | S. cerevisiae deletion strains, locus YKL085W, strain MDH1 (second series), stronger effect = lower value 1.03 | S. cerevisiae deletion strains, locus YKL085W, strain MDH1, stronger effect = lower value 1.03 | S. cerevisiae deletion strains, locus YKL160W, strain elf1, stronger effect = lower value 1 | S. cerevisiae deletion strains, locus YKL190W, strain CNB1, stronger effect = lower value 1.02 | S. cerevisiae deletion strains, locus YKR001C, strain vps1, stronger effect = lower value 0.999 | S. cerevisiae deletion strains, locus YKR026C, strain gcn3, stronger effect = lower value 0.989 | S. cerevisiae deletion strains, locus YKR091W, strain srl3, stronger effect = lower value 1 | S. cerevisiae deletion strains, locus YLL001W, strain dnm1, stronger effect = lower value 1 | S. cerevisiae deletion strains, locus YLL026W, stronger effect = lower value 0.997 | S. cerevisiae deletion strains, locus YLL041C, strain sdh2, stronger effect = lower value 0.994 | S. cerevisiae deletion strains, locus YLR027C, strain aat2, stronger effect = lower value 0.976 | S. cerevisiae deletion strains, locus YLR039C, strain RIC1, stronger effect = lower value 1.03 | S. cerevisiae deletion strains, locus YLR058C, strain SHM2, stronger effect = lower value 1.02 | S. cerevisiae deletion strains, locus YLR102C, strain apc9, stronger effect = lower value 1 | S. cerevisiae deletion strains, locus YLR221C, strain rsa3, stronger effect = lower value 0.997 | S. cerevisiae deletion strains, locus YLR258W, strain gsy2, stronger effect = lower value 1.01 | S. cerevisiae deletion strains, locus YLR262C, strain YPT6 (second series), stronger effect = lower value 1.01 | S. cerevisiae deletion strains, locus YLR262C, strain YPT6, stronger effect = lower value 1.06 | S. cerevisiae deletion strains, locus YLR268W, strain sec22, stronger effect = lower value 1 | S. cerevisiae deletion strains, locus YLR320W, strain mms22, stronger effect = lower value 0.983 | S. cerevisiae deletion strains, locus YLR330W, strain CHS5, stronger effect = lower value 1.01 | S. cerevisiae deletion strains, locus YLR342W, strain FKS1 (second series), stronger effect = lower value 0.99 | S. cerevisiae deletion strains, locus YLR342W, strain FKS1, stronger effect = lower value 0.992 | S. cerevisiae deletion strains, locus YLR357W, strain rsc2, stronger effect = lower value 0.973 | S. cerevisiae deletion strains, locus YLR370C, strain arc18, stronger effect = lower value 1 | S. cerevisiae deletion strains, locus YLR371W, strain rom2, stronger effect = lower value 0.989 | S. cerevisiae deletion strains, locus YLR384C, strain iki3, stronger effect = lower value 0.992 | S. cerevisiae deletion strains, locus YLR418C, strain cdc73, stronger effect = lower value 1.02 | S. cerevisiae deletion strains, locus YML016C, strain PPZ1, stronger effect = lower value 1.01 | S. cerevisiae deletion strains, locus YML032C, strain rad52, stronger effect = lower value 0.989 | S. cerevisiae deletion strains, locus YML120C, strain ndi1, stronger effect = lower value 0.995 | S. cerevisiae deletion strains, locus YML124C, strain tub3, stronger effect = lower value 0.996 | S. cerevisiae deletion strains, locus YMR058W, strain fet3, stronger effect = lower value 1.01 | S. cerevisiae deletion strains, locus YMR078C, strain ctf18, stronger effect = lower value 0.99 | S. cerevisiae deletion strains, locus YMR125W, strain sto1, stronger effect = lower value 0.997 | S. cerevisiae deletion strains, locus YMR129W, stronger effect = lower value 0.994 | S. cerevisiae deletion strains, locus YMR205C, strain PFK2, stronger effect = lower value 0.981 | S. cerevisiae deletion strains, locus YMR223W, strain ubp8, stronger effect = lower value 0.987 | S. cerevisiae deletion strains, locus YMR231W, strain pep5, stronger effect = lower value 0.996 | S. cerevisiae deletion strains, locus YMR263W, strain SAP30, stronger effect = lower value 1.03 | S. cerevisiae deletion strains, locus YMR307W, strain GAS1, stronger effect = lower value 0.956 | S. cerevisiae deletion strains, locus YNL067W, strain RPL9B, stronger effect = lower value 1.03 | S. cerevisiae deletion strains, locus YNL071W, strain lat1, stronger effect = lower value 1.01 | S. cerevisiae deletion strains, locus YNL128W, strain TEP1, stronger effect = lower value 1.02 | S. cerevisiae deletion strains, locus YNL153C, strain GIM3, stronger effect = lower value 1.03 | S. cerevisiae deletion strains, locus YNL209W, strain ssb2, stronger effect = lower value 1.02 | S. cerevisiae deletion strains, locus YNL233W, strain BNI4, stronger effect = lower value 1.04 | S. cerevisiae deletion strains, locus YNL248C, strain rpa49, stronger effect = lower value 0.979 | S. cerevisiae deletion strains, locus YNL250W, strain rad50, stronger effect = lower value 1.01 | S. cerevisiae deletion strains, locus YNL271C, strain bni1, stronger effect = lower value 0.996 | S. cerevisiae deletion strains, locus YNL298W, strain CLA4, stronger effect = lower value 1.01 | S. cerevisiae deletion strains, locus YNL307C, strain MCK1, stronger effect = lower value 0.999 | S. cerevisiae deletion strains, locus YNL322C, strain KRE1 (second series), stronger effect = lower value 1 | S. cerevisiae deletion strains, locus YNL322C, strain KRE1, stronger effect = lower value 1.01 | S. cerevisiae deletion strains, locus YNR049C, strain mso1, stronger effect = lower value 0.989 | S. cerevisiae deletion strains, locus YNR052C, strain pop2, stronger effect = lower value 0.989 | S. cerevisiae deletion strains, locus YOL006C, strain TOP1, stronger effect = lower value 1.07 | S. cerevisiae deletion strains, locus YOL012C, strain htz1 0.853 | S. cerevisiae deletion strains, locus YOL147C, strain pex11, stronger effect = lower value 1 | S. cerevisiae deletion strains, locus YOR001W, strain rrp6, stronger effect = lower value 0.985 | S. cerevisiae deletion strains, locus YOR061W, strain CKA2, stronger effect = lower value 1.02 | S. cerevisiae deletion strains, locus YOR069W, strain VPS5, stronger effect = lower value 1 | S. cerevisiae deletion strains, locus YOR070C, strain gyp1, stronger effect = lower value 1 | S. cerevisiae deletion strains, locus YOR080W, strain dia2, stronger effect = lower value 0.988 | S. cerevisiae deletion strains, locus YOR083W, strain WHI5, stronger effect = lower value 1 | S. cerevisiae deletion strains, locus YOR106W, strain vam3, stronger effect = lower value 1.03 | S. cerevisiae deletion strains, locus YOR136W, strain idh2, stronger effect = lower value 0.993 | S. cerevisiae deletion strains, locus YOR144C, strain elg1, stronger effect = lower value 0.997 | S. cerevisiae deletion strains, locus YOR184W, strain ser1, stronger effect = lower value 0.99 | S. cerevisiae deletion strains, locus YOR265W, strain rbl2, stronger effect = lower value 1 | S. cerevisiae deletion strains, locus YOR270C, strain vph1, stronger effect = lower value 1.03 | S. cerevisiae deletion strains, locus YOR290C, strain snf2, stronger effect = lower value 1.01 | S. cerevisiae deletion strains, locus YOR316C, strain cot1, stronger effect = lower value 0.997 | S. cerevisiae deletion strains, locus YPL051W, strain arl3, stronger effect = lower value 1 | S. cerevisiae deletion strains, locus YPL055C, strain LGE1, stronger effect = lower value 1.06 | S. cerevisiae deletion strains, locus YPL078C, strain atp4, stronger effect = lower value 1.02 | S. cerevisiae deletion strains, locus YPL106C, strain sse1, stronger effect = lower value 0.979 | S. cerevisiae deletion strains, locus YPL240C, strain hsp82, stronger effect = lower value 1 | S. cerevisiae deletion strains, locus YPL241C, strain CIN2, stronger effect = lower value 1.01 | S. cerevisiae deletion strains, locus YPR119W, strain clb2, stronger effect = lower value 0.995 | S. cerevisiae deletion strains, locus YPR141C, strain kar3, stronger effect = lower value 0.997 | S. cerevisiae deletion strains, locus YPR163C, strain tif3, stronger effect = lower value 0.992 | S. cerevisiae deletion strains, locus YPR167C, strain met16, stronger effect = lower value 0.996 | S. cerevisiae deletion strains, strain wtn01, stronger effect = lower value 0.997 | S. cerevisiae strains, strain wild type, stronger effect = lower value 1.01
